An excerpt weighted towards active compounds, which were near 3.9% of everything screened.
TGFb inhibitor = qHTS for Inhibitors of TGF-b | 410,000 tested, 1.2% active | HepG2 CAGA-GFP TGF-b/SMAD3 reporter, GFP fluorescence, 18 h; TGF-beta stimulated, 500 pg/mL final | Potency, µM (highest dose often 46.1 µM), inactives show at the top dose activity, negative = inhibition, actives largely listed as inhibitors | AID 588855, 2011; also: % is scaled to controls: 0 for no effect and ±100 for the full control effect; nearly all actives have a fitted effect of over 65% in size
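Inhibition of TGF-beta-driven CAGA-GFP reporter expression in HEPG2 cells is measured by cellular GFP fluorescence after 18 h stimulation with 500 pg/mL recombinant TGF-beta in 1% FBS medium at 37 degrees C.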
HT1080-NT tox = qHTS for induction of synthetic lethality in tumor cells producing 2HG: qHTS for the HT-1080-NT fibrosarcoma cell line. HT-1080-NT fibrosarcoma viability, CellTiter-Glo ATP luminescence, 48 h. Potency, µM (top dose mostly 46.1 µM), without a hit: top-dose activity, negative = less viability, hits mostly cytotoxic. 360,000 tested, 1.6% active. AID 686970, 2013;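 also: NT is the 2HG producing partner of a matched IDH1 knockdown line; 0% = DMSO-treated cells and -100% = media-only wells without cells; nearly all actives have a fitted effect of over 55% in size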
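Luminescent CellTiter-Glo readout after 48 hours of compound exposure at 37 degrees C defined viability of HT-1080-NT cells. Activity was normalized to DMSO wells and cell-free media wells; concentration-response curves were fitted and assigned curve classes.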
HT1080 IDH1KD tx = qHTS for induction of synthetic lethality in tumor cells producing 2HG: qHTS for the HT-1080-IDH1KD cell line; HT-1080 IDH1 knockdown viability, ATP luminescence, 48 h; Potency, µM (doses to about 46.1 µM), without a hit: at the highest dose activity, negative = toxicity, usual class: cytotoxic; 360,000 tested, 2% active; AID 686971, 2013;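 also: 0% = DMSO wells and -100% = cell-free medium wells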
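Cytotoxicity counter-line: IDH1KD HT-1080, 48 h, CellTiter-Glo. Curves classed by r2, magnitude and activity.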
HepG2 tox-1 = qHTS for Inhibitors of TGF-b: Cytotox Counterscreen. HepG2 CAGA-GFP viability, ATP luminescence, 18 h. Potency, µM (titrated, usually from 46.1 µM), for inactives: at the top dose activity change, negative = cytotoxicity, most hits filed as cytotoxic. 410,000 tested, 0.76% active
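HepG2 CAGA-GFP cells (1000/well, DMEM with 1% FBS) received compound, then TGF-beta at 500 pg/mL final, and were incubated 18 hours at 37 degrees C. Viability was read by CellTiter-Glo luminescence. Media-only wells were set as complete cell-killing and DMSO as no toxicity.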
ATXN2 expr inh = Primary qHTS for Inhibitors of ATXN expression | AID 1745845, 2022 | Potency, µM (top dose mostly 57 µM), for the others: at the highest dose activity change, negative = inhibition, usual class: inhibitors | 360,000 tested, 0.72% active | HEK-293 ATXN2-luciferase reporter, luminescence, 24 h; also: % is scaled to controls: 0 for no effect and ±100 for the full control effect; nearly all actives have a fitted effect of over 55% in size
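qHTS (up to 57 uM final) was run with 24 h compound exposure of reporter cells at 37 °C. Each well was multiplexed: SteadyGlo luminescence measured ATXN2-luciferase expression after a fluorogenic Gly-Phe-AFC viability readout (25 uM final).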
S2 tox = Viability Counterscreen for Primary qHTS for Inhibitors of ATXN expression. S2 cells (HEK-293 line with an ATXN2-luciferase reporter) viability, CellTiter-Fluor protease fluorescence, 24 h. Potency, µM (series often up to 56.7 µM), actives largely listed as cytotoxic. 400,000 tested, 0.49% active. AID 651635, 2014; also: nearly all actives have a fitted effect of over 40% in size
TGFb confirm = qHTS for Inhibitors of TGF-b: Confirmation of Cherry Picks; shares compounds with TGFb inhibitor; HepG2 CAGA-GFP TGF-b reporter, GFP fluorescence, 18 h; cells stimulated with TGF-beta, 500 pg/mL; Potency, µM (highest dose often 46.1 µM), inactives show at the highest dose activity, negative = inhibition, hits mostly inhibitors; 1,600 tested, 63% active; AID 720534, 2013; also: % is scaled to controls: 0 for no effect and ±100 for the full control effect; nearly all actives have a fitted effect of over 65% in size
HepG2 tox-2 = qHTS for Inhibitors of TGF-b: Cytotox Counterscreen for Cherry Picks; shares compounds with TGFb inhibitor; HepG2 CAGA-GFP viability, ATP luminescence, 18 h; cells stimulated with TGF-beta, 500 pg/mL; Potency, µM (top dose mostly 46.1 µM), for the others: at the highest dose activity, negative = cytotoxicity, most hits filed as inhibitors; 1,600 tested, 27% active; AID 720535, 2013; also: % is scaled to controls: 0 for no effect and ±100 for the full control effect; nearly all actives have a fitted effect of over 70% in size
CCL64 TGFb inh = qHTS for Inhibitors of TGF-b: CCL64 Cells Orthogonal Assay for Cherry Picks; shares compounds with TGFb inhibitor; CCL64 CAGA-GFP reporter, TGF-b stimulated, GFP fluorescence, 18 h; Potency, µM (top dose mostly 46.1 µM), without a hit: at the highest dose activity, negative = inhibition, usual class: inhibitors; 1,600 tested, 41% active; also: nearly all actives have a fitted effect of over 65% in size
TGFb COP inh = qHTS for Inhibitors of TGF-b: Hit Validation in HepG2 Cells using COP promoter | Potency, µM (highest dose often 46.1 µM), for the others: top-dose activity, negative = inhibition, actives largely listed as inhibitors | HepG2 COP-GFP TGF-b reporter, GFP fluorescence, 18 h; cells stimulated by added recombinant TGF-beta | shares compounds with TGFb inhibitor | 1,600 tested, 3% active; also: nearly all actives have a fitted effect of over 70% in size
Starred values were filed as active, the others as inactive. Calls follow the shape of the dose curve; as a rule, active = well fitted curve in the direction sought with a large enough effect; inconclusive = small, poorly fitted or top-dose-only effect, or another doubt; inactive = no such curve, though single readings can be large; an effect the other way counts as inactive or inconclusive. Potency is read from the fitted curve at half-maximal effect.

What do the screens show for `CC(C)(C)C1=CC(=Nc2ccccc2N)C=C(C(C)(C)C)C1=O`?
TGFb inhibitor: inconclusive; HT1080-NT tox: inconclusive; HT1080 IDH1KD tx: inconclusive; HepG2 tox-1: -49.5%; ATXN2 expr inh: 14.0%; S2 tox: inactive

What do the screens show for `CN(C)CC(C(=O)c1ccccc1)c1ccccc1` (stereo unspecified)?
TGFb inhibitor: 3.98µM*; HT1080-NT tox: -2.9%; HT1080 IDH1KD tx: 13µM*; HepG2 tox-1: 8.91µM*; ATXN2 expr inh: 22.4µM*; TGFb confirm: 5.17µM*; HepG2 tox-2: 10.3µM*; CCL64 TGFb inh: 3.26µM*; TGFb COP inh: inconclusive

Results for Cn1c(=O)oc2cc(S(=O)(=O)N3CCCC(C(=O)Nc4ccc(Br)cc4F)C3)ccc21 (stereo unspecified) ?
TGFb inhibitor: -8.5%; HepG2 tox-1: -7.9%; ATXN2 expr inh: 8.2%; S2 tox: inactive

Results for CCc1nc2c(OCc3cc(Cl)cc(Cl)c3)cccn2c1N(C=O)Cc1ccccc1 ?
TGFb inhibitor: inconclusive; HT1080-NT tox: inconclusive; HT1080 IDH1KD tx: inconclusive; HepG2 tox-1: -73.3%; ATXN2 expr inh: inconclusive; S2 tox: inconclusive

What do the screens show for `O=S(=O)(NCC(Nc1ccccc1)c1ccccc1)c1ccc(Cl)cc1` (stereo unspecified)?
TGFb inhibitor: 10µM*; HT1080-NT tox: -16.3%; HT1080 IDH1KD tx: -10.9%; HepG2 tox-1: -81.7%; ATXN2 expr inh: inconclusive; S2 tox: inconclusive; TGFb confirm: inconclusive; HepG2 tox-2: -4.8%; CCL64 TGFb inh: -1.0%; TGFb COP inh: 5.7%

How did COc1ccc(OC)c2sc(NC(=O)CCS(=O)(=O)c3ccccc3)nc12 do in these assays?
TGFb inhibitor: inconclusive; HT1080-NT tox: 5.6%; HT1080 IDH1KD tx: 5.0%; HepG2 tox-1: 21.4%; ATXN2 expr inh: 0.0%; S2 tox: inconclusive; TGFb confirm: 2.31µM*; HepG2 tox-2: 16.4µM*; CCL64 TGFb inh: 4.61µM*; TGFb COP inh: -2.9%

Results for Cc1cccc(COCC(CC(C)C)N2CCN(C(=O)c3ccc(C(C)(C)C)cc3)CCC2=O)c1 (stereo unspecified) ?
TGFb inhibitor: 8.91µM*; HT1080-NT tox: 0.0%; HT1080 IDH1KD tx: inconclusive; HepG2 tox-1: -110.7%; ATXN2 expr inh: inconclusive; S2 tox: inconclusive; TGFb confirm: inconclusive; HepG2 tox-2: inconclusive; CCL64 TGFb inh: inconclusive; TGFb COP inh: inconclusive

How did CCOc1ccc(C2=Nn3c(nnc3-c3ccccc3OC)SC2)cc1 do in these assays?
TGFb inhibitor: 10µM*; HT1080-NT tox: 0.206µM*; HT1080 IDH1KD tx: 0.0103µM*; HepG2 tox-1: -23.5%; ATXN2 expr inh: -18.6%; S2 tox: inactive; TGFb confirm: 0.231µM*; HepG2 tox-2: -7.9%; CCL64 TGFb inh: 0.461µM*; TGFb COP inh: -5.9%

What do the screens show for `CC(C)CC(COCc1cccc(Cl)c1)N1CCN(C(=O)c2ccc(C(F)(F)F)cc2)CCC1=O` (stereo unspecified)?
TGFb inhibitor: 10µM*; HT1080-NT tox: inconclusive; HT1080 IDH1KD tx: -24.8%; HepG2 tox-1: -27.3%; ATXN2 expr inh: -3.6%; TGFb confirm: 18.4µM*; HepG2 tox-2: -11.0%; CCL64 TGFb inh: inconclusive; TGFb COP inh: -0.9%

What do the screens show for `COc1ccc(-c2ccc(C(=O)N3CCc4c(cnc(C)c4CNS(=O)(=O)N(C)C)C3)o2)cc1`?
S2 tox: inactive

Results for C(=C\c1ccccc1)/CN1CCN(C(CCc2ccccc2)c2nnnn2C2CCCC2)CC1 (stereo unspecified) ?
TGFb inhibitor: 11.2µM*; HT1080-NT tox: inconclusive; HT1080 IDH1KD tx: inconclusive; HepG2 tox-1: -2.5%; ATXN2 expr inh: -29.4%; S2 tox: inconclusive; TGFb confirm: 20.6µM*; HepG2 tox-2: inconclusive; CCL64 TGFb inh: inconclusive; TGFb COP inh: 59.8%

How did C[C@@H]1CCN(C(=O)[C@H](CCCN=C(N)N)NS(=O)(=O)c2cccc3c2NC[C@H](C)C3)[C@@H](C(=O)O)C1 do in these assays?
ATXN2 expr inh: 7.6%; S2 tox: inactive

How did Cc1nn2c(=O)cc(COC(=O)c3ccccc3NC(=O)C(C)C)nc2s1 do in these assays?
TGFb inhibitor: -0.1%; HepG2 tox-1: -2.0%

What do the screens show for `COc1ccc(C(=O)CSc2cc(C)nc(SCC(=O)c3ccc(C)cc3)n2)cc1`?
TGFb inhibitor: inconclusive; HT1080-NT tox: -2.7%; HT1080 IDH1KD tx: -25.3%; HepG2 tox-1: -1.5%; ATXN2 expr inh: -4.2%; S2 tox: inactive; TGFb confirm: inconclusive; HepG2 tox-2: 0.4%; CCL64 TGFb inh: 0.4%; TGFb COP inh: 0.1%
